Laboratory results reported in PubChem BioAssay (NCATS).
Results filed as inconclusive are left out. The source made the active and inactive calls. The call rests on the fitted dose curve; in most records, active means well fitted curve in the direction sought with a large enough effect; inconclusive means small, poorly fitted or top-dose-only effect, or another doubt; inactive means no such curve, though single readings can be large; an effect the other way counts as inactive or inconclusive.

Columns and labels:
[1] = target: Parathyroid hormone/parathyroid hormone-related peptide receptor (Homo sapiens) (UniProt Q03431); test: qHTS for PTHR1 Agonists: Optimization Screen against the NCGC LOPAC library (AID 1347079);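 further: GloSensor cAMP luminescence in HEK-293 GP2 cells expressing human PTHR1 with IBMX; 0% is about no effect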
Parathyroid hormone/parathyroid hormone-related peptide receptor (Homo sapiens), sequence (Q03431 whole entry, looked up): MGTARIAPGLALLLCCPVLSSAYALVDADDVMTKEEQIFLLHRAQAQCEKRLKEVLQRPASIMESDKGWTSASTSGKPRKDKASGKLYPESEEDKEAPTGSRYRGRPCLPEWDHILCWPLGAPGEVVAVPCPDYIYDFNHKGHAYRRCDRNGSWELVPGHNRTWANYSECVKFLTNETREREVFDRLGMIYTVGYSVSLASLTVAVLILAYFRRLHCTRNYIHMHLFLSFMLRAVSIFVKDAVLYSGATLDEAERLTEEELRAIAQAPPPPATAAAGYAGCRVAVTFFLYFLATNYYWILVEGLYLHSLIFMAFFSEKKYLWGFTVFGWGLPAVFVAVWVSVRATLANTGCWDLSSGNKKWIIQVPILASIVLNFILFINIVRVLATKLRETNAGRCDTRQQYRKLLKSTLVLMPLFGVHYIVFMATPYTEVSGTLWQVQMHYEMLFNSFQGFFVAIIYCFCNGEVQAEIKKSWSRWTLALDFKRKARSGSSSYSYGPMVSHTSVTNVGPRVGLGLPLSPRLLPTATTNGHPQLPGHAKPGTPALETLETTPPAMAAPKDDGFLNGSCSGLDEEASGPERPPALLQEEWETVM
Outline: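 HEK-293 GP2 cells, PTHR1 + GloSensor cAMP; 3000 cells/well, o/n. Luciferin + IBMX 0.5mM each (stock), 1 hr 37C. Cpd titration, 1 hr 37C. Lum after 15 min RT. Ctrl M-PTH(1-15) top 10uM.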

[2] = target: Tyrosine-protein phosphatase non-receptor type substrate 1 (Homo sapiens) + Leukocyte surface antigen CD47 (Homo sapiens) (UniProt P78324+Q08722); test: CD47-SIRPalpha protein protein interaction - Alpha assay qHTS validation (AID 1347059);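 further: bead proximity luminescence from CD47 binding SIRPalpha after compound preincubation with SIRPalpha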; further: potency means the concentration at half of the fitted maximal effect
Tyrosine-protein phosphatase non-receptor type substrate 1 (Homo sapiens) + Leukocyte surface antigen CD47 (Homo sapiens), sequence (P78324 whole entry, looked up, the tested form may be a part): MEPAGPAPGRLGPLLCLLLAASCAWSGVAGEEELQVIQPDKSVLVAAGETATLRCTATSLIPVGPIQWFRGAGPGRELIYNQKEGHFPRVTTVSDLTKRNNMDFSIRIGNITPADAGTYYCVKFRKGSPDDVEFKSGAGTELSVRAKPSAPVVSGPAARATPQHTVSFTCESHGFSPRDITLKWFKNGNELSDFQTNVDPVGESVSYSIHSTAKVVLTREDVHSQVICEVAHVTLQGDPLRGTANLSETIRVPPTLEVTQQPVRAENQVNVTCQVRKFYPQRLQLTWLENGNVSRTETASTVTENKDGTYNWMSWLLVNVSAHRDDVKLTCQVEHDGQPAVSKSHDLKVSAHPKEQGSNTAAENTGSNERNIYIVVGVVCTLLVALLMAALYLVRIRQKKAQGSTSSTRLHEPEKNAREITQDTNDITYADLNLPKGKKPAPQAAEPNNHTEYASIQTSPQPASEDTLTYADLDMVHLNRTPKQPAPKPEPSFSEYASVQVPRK
Tyrosine-protein phosphatase non-receptor type substrate 1 (Homo sapiens) + Leukocyte surface antigen CD47 (Homo sapiens), sequence (Q08722 whole entry, looked up, the tested form may be a part): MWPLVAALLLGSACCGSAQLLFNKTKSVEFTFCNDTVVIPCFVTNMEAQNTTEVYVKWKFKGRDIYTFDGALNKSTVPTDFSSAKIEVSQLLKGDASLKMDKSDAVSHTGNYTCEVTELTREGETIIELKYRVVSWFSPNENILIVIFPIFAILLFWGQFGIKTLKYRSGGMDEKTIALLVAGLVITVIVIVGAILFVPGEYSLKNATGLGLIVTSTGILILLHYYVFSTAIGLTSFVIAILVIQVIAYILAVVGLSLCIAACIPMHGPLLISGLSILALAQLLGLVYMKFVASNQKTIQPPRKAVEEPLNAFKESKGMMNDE
Outline: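 In PBS (pH 7.4) with 0.05% IGEPAL CA-630, compound is preincubated with biotin-Avi-SIRPalpha ectodomain before His-CD47 ectodomain and affinity beads are added. Light-protected room-temperature incubations; AlphaScreen readout.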

[3] = qHTS of pediatric cancer cell lines to identify multiple opportunities for drug repurposing: Primary screen for TC32 cells (AID 1347089); further: on the % scale 0 is the no-effect control and ±100 the full control effect; nearly all actives have a fitted effect of over 60% in size
Outline: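 Measured quantity: luminescence from CellTiter-Glo, reflecting metabolically active TC32 cells following 48 h of compound. Curves came straight from multi-point titrations, with 8 or 11 points in primary and 11 in confirmatory screening.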

[4] = qHTS of pediatric cancer cell lines to identify multiple opportunities for drug repurposing: Primary screen for DAOY cells (AID 1347090);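 further: series mostly up to about 46 µM; plate controls were DMSO for no effect and bortezomib for full effect; nearly all actives have a fitted effect of over 55% in size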
Outline: (§1)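 Eight- or eleven-point concentration series, 48 h treatment at 37 degrees C in growth media; readout CellTiter-Glo luminescence. Potency and efficacy were taken from the concentration-response curves.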

[5] = qHTS of pediatric cancer cell lines to identify multiple opportunities for drug repurposing: Primary screen for SJ-GBM2 cells (AID 1347091);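 further: plate controls were DMSO neutral control for no effect and bortezomib for full effect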
Outline: as §1

[6] = qHTS of pediatric cancer cell lines to identify multiple opportunities for drug repurposing: Primary screen for A673 cells (AID 1347092); further: on the % scale 0 is the no-effect control and ±100 the full control effect; nearly all actives have a fitted effect of over 45% in size
Outline: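 Cells are plated, rested 5 h, dosed by pintool, incubated 48 h, then lysed with CellTiter-Glo and read by luminescence. DMSO is the neutral control; bortezomib at 2.3 uM final is the positive control.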

[7] = qHTS of pediatric cancer cell lines to identify multiple opportunities for drug repurposing: Primary screen for SK-N-MC cells (AID 1347093); further: potency means the concentration at half of the fitted maximal effect;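 on activity change, negative = cytotoxic: series mostly up to about 46 µM; plate controls were DMSO neutral control for no effect and bortezomib for full effect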
Outline: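 Metabolically active cells were quantified by ATP-dependent luminescence (CellTiter-Glo, 15 min at room temperature) following 48 h treatment. Cells had been plated at 500-1,000 per well and settled for 5 h beforehand.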

[8] = qHTS of pediatric cancer cell lines to identify multiple opportunities for drug repurposing: Primary screen for BT-37 cells (AID 1347094);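 further: series mostly up to about 57 µM; plate controls were DMSO for no effect and bortezomib for full effect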
Outline: (§2)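 ATP-based luminescence (CellTiter-Glo) quantifies viability after a 48-hour exposure. Compounds are dosed across 8 or 11 final concentrations; DMSO and 2.3 µM bortezomib serve as controls.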

[9] = qHTS of pediatric cancer cell lines to identify multiple opportunities for drug repurposing: Primary screen for NB-EBc1 cells (AID 1347095); further: potency means the concentration at half of the fitted maximal effect;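 on activity change, negative = cytotoxic: plate controls were DMSO neutral control for no effect and bortezomib for full effect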
Outline: as §2

[10] = qHTS of pediatric cancer cell lines to identify multiple opportunities for drug repurposing: Primary screen for U-2 OS cells (AID 1347096);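 further: plate controls were DMSO wells for no effect and bortezomib positive control wells for full effect; nearly all actives have a fitted effect of over 50% in size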
Outline: (§3)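 Cells (500-1,000/well) in growth media were settled 5 h at 37 degrees C, then given compounds for 48 h. Viability was read as CellTiter-Glo luminescence. Primary runs used MIPE at 11 points (0.78 nM-46 µM) and NPC at 8 points (0.59 nM-46 µM); follow-ups used 11 points.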

[11] = qHTS of pediatric cancer cell lines to identify multiple opportunities for drug repurposing: Primary screen for Saos-2 cells (AID 1347097); further: on the % scale 0 is the no-effect control and ±100 the full control effect; nearly all actives have a fitted effect of over 40% in size
Outline: as §2

[12] = qHTS of pediatric cancer cell lines to identify multiple opportunities for drug repurposing: Primary screen for SK-N-SH cells (AID 1347098);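 further: DMSO served as neutral control and bortezomib at 2.3 µM as positive control; on the % scale 0 is the no-effect control and ±100 the full control effect; nearly all actives have a fitted effect of over 65% in size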
Outline: (§4)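 Cells (500-1,000/well) rested 5 h, then received compounds for 48 h; metabolically active cells were measured by CellTiter-Glo luminescence. Final concentrations spanned up to 46 µM (MIPE, 11-point) or 0.59 nM-46 µM (NPC, 8-point) in primary screens, 11-point in follow-ups.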

[13] = qHTS of pediatric cancer cell lines to identify multiple opportunities for drug repurposing: Primary screen for NB1643 cells (AID 1347099);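 further: plate controls were DMSO neutral control for no effect and bortezomib positive control for full effect; nearly all actives have a fitted effect of over 50% in size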
Outline: as §2

[14] = qHTS of pediatric cancer cell lines to identify multiple opportunities for drug repurposing: Primary screen for LAN-5 cells (AID 1347100); further: potency means the concentration at half of the fitted maximal effect;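 on activity change, negative = cytotoxic: plate controls were DMSO neutral control for no effect and bortezomib positive control for full effect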
Outline: as §3

[15] = qHTS of pediatric cancer cell lines to identify multiple opportunities for drug repurposing: Primary screen for BT-12 cells (AID 1347101);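 further: plate controls were DMSO for no effect and bortezomib positive control for full effect; nearly all actives have a fitted effect of over 25% in size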
Outline: as §4

[16] = qHTS of pediatric cancer cell lines to identify multiple opportunities for drug repurposing: Primary screen for Rh18 cells (AID 1347102); further: on the % scale 0 is the no-effect control and ±100 the full control effect; nearly all actives have a fitted effect of over 65% in size
Outline: as §3

[17] = qHTS of pediatric cancer cell lines to identify multiple opportunities for drug repurposing: Primary screen for OHS-50 cells (AID 1347103);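 further: plate controls were DMSO neutral control for no effect and bortezomib positive control for full effect; nearly all actives have a fitted effect of over 40% in size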
Outline: as §4

[18] = qHTS of pediatric cancer cell lines to identify multiple opportunities for drug repurposing: Primary screen for RD cells (AID 1347104);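 further: plate controls were DMSO for no effect and bortezomib for full effect; nearly all actives have a fitted effect of over 55% in size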
Outline: as §2

[19] = qHTS of pediatric cancer cell lines to identify multiple opportunities for drug repurposing: Primary screen for MG 63 (6-TG R) cells (AID 1347105); further: on the % scale 0 is the no-effect control and ±100 the full control effect; nearly all actives have a fitted effect of over 50% in size
Outline: as §2

[20] = qHTS of pediatric cancer cell lines to identify multiple opportunities for drug repurposing: Primary screen for control Hh wild type fibroblast cells (AID 1347106);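 further: series mostly up to about 46 µM; on the % scale 0 is the no-effect control and ±100 the full control effect; a drop in luminescence marks cytotoxicity and a rise apparent proliferation; nearly all actives have a fitted effect of over 55% in size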
Outline: as §3

C[C@]12CC[C@@H]3c4ccc(O)cc4CC[C@H]3[C@@H]1CC[C@@H]2O
inactive: outcome [1]

CNCCC=C1c2ccccc2CCc2ccccc21
inactive: Potency [2] | outcome [1]

CNCCC(Oc1ccccc1C)c1ccccc1 (configuration not stated)
inactive: Potency [2] | outcome [1]

CCCn1c(=O)[nH]c(=O)c2[nH]cnc21
inactive: Potency [2] | outcome [1]

Nc1cc(Cl)c(NC2=NCCN2)c(Cl)c1
inactive: Potency [2] | outcome [1]

N[C@@H](Cc1cnc[nH]1)C(=O)O
active: Potency [2] 13.1 µM
inactive: outcome [1]

CN(C)CC/C=C1/c2ccccc2COc2ccc(CC(=O)O)cc21
inactive: Potency [3] | Potency [4] | Potency [5] | Potency [6] | Potency [7] | Potency [8] | Potency [9] | Potency [10] | Potency [11] | Potency [12] | Potency [13] | Potency [14] | Potency [15] | Potency [16] | Potency [17] | Potency [18] | Potency [19] | Potency [20]

COc1cc2c(cc1O)CC[C@@H]1[C@@H]2CC[C@]2(C)[C@@H](O)CC[C@@H]12
inactive: Potency [2] | outcome [1]

CC(C)C[C@H]1C(=O)N2CCC[C@H]2[C@]2(O)O[C@](NC(=O)[C@@H]3C=C4c5cccc6[nH]c(Br)c(c56)C[C@H]4N(C)C3)(C(C)C)C(=O)N12
inactive: Potency [2] | outcome [1]

CC[C@H](C)C(=O)O[C@H]1CCC=C2C=C[C@H](C)[C@H](CC[C@@H]3C[C@@H](O)CC(=O)O3)[C@H]21
inactive: Potency [2] | outcome [1]

C[C@H]1[C@H](NC(=O)/C(=N/OC(C)(C)C(=O)O)c2csc(N)n2)C(=O)N1S(=O)(=O)O (stereo in doubt)
inactive: Potency [3] | Potency [4] | Potency [5] | Potency [6] | Potency [7] | Potency [8] | Potency [9] | Potency [10] | Potency [11] | Potency [12] | Potency [13] | Potency [14] | Potency [15] | Potency [16] | Potency [17] | Potency [18] | Potency [19] | Potency [20]

NC[C@H]1O[C@H](O[C@H]2[C@H](O[C@@H]3O[C@H](CO)[C@@H](O)[C@H]3O)C(O)[C@H](N)C[C@@H]2N)[C@H](N)[C@@H](O)[C@@H]1O (some centres not stated)
inactive: activity change, negative = cytotoxic [3] 6.72% [at 9.17 µM] | activity change, negative = cytotoxic [4] 6.37% [at 9.22 µM] | activity change, negative = cytotoxic [5] 15.5% [at 9.22 µM] | activity change, negative = cytotoxic [6] -0.207% [at 9.22 µM] | activity change, negative = cytotoxic [7] -3.87% [at 9.22 µM] | activity change, negative = cytotoxic [8] 10.7% [at 11.5 µM] | activity change, negative = cytotoxic [9] 28.9% [at 9.22 µM] | activity change, negative = cytotoxic [10] 11.5% [at 9.22 µM] | activity change, negative = cytotoxic [11] -4.84% [at 9.22 µM] | activity change, negative = cytotoxic [12] 19.9% [at 11.4 µM] | activity change, negative = cytotoxic [13] 0% [at 9.22 µM] | activity change, negative = cytotoxic [14] 25.3% [at 9.22 µM] | activity change, negative = cytotoxic [15] 7.42% [at 11.5 µM] | activity change, negative = cytotoxic [16] 31.2% [at 9.22 µM] | activity change, negative = cytotoxic [17] 7.33% [at 11.5 µM] | activity change, negative = cytotoxic [18] 14% [at 9.22 µM] | activity change, negative = cytotoxic [19] -2.08% [at 9.22 µM] | activity change, negative = cytotoxic [20] -1.08% [at 9.22 µM]

CCC(NC(C)C)C(O)c1ccc(O)c(O)c1 (configuration not stated)
inactive: Potency [2]

O=C(O)c1cc2cc(Cc3cccnc3)ccc2o1
inactive: Potency [2] | outcome [1]

CC(C)COC(=O)OCN1C(=O)CN(CCN2CC(=O)N(COC(=O)OCC(C)C)C(=O)C2)CC1=O
inactive: Potency [2] | outcome [1]

C[C@]12CCC(=O)C=C1CC[C@H]1[C@@H]3CC[C@](O)(C(=O)CO)[C@@]3(C)C[C@H](O)[C@@]12F
inactive: Potency [3] | Potency [4] | Potency [5] | Potency [6] | Potency [7] | Potency [8] | Potency [9] | Potency [10] | Potency [11] | Potency [12] | Potency [13] | Potency [14] | Potency [15] | Potency [16] | Potency [17] | Potency [18] | Potency [19] | Potency [20]

C[N+]1(CCCCC[N+]2(C)CCCC2)CCCC1
inactive: Potency [2] | outcome [1]

C[C@@H]1C(=O)NC2=Nc3cccc(Cl)c3CN21
inactive: Potency [2] | outcome [1]

Oc1ccc(O)cc1
inactive: Potency [2] | outcome [1] | Potency [5] | Potency [8] | Potency [10] | Potency [11] | Potency [12] | Potency [16] | Potency [18] | Potency [19] | Potency [20]
active: Potency [7] 26.6 µM | Potency [9] 6.68 µM | Potency [14] 7.5 µM
